Compounds without any hit were thinned out: in the full panel of roughly 79,000, 15% have a hit. Values without a mark were called inactive. Active and inactive are the calls of the source. No stated cut-off is given here; in the data, active means growth inhibition above about 70%; inactive means the rest.
Assay: NCI Yeast Anticancer Drug Screen. Data for the rad50EPP+ strain (AID 151);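 further: 0% = growth of vehicle-treated control cultures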
Conditions: S. cerevisiae rad50 mutant strain, hits give high values
Procedure: Growth inhibition of yeast strains with defined genetic alterations is measured as a screen for potential anti-cancer activity. Selected strains with alterations in DNA damage repair or cell cycle control were exposed to compounds and growth inhibition was measured relative to vehicle treated controls. The strain used in this assay is rad50EPP+

SMILES	growth inhibition (at 1.2 µM) [%]	growth inhibition (at 3.7 µM) [%]	growth inhibition (at 11.0 µM)	growth inhibition (at 33.0 µM)	growth inhibition (at 100.0 µM)
O=C(O)CNc1ccc(Cl)c(Cl)c1	-2	1	6%	22%	43%
O=[N+]([O-])c1cc(CCl)ccc1CCl	16	44	89% (active)	97% (active)	98% (active)
CCCCCCCCC/C=C/C=C/C(=O)NCC(=O)NC1C(O)C(O)C(Nc2ncnc3nc[nH]c23)OC1C(O)CO (stereo not given)	-19	-17	-15%	-36%	-48%
CNC1C(OC2C(OC3C(O)C(O)C(N=C(N)N)C(O)C3N=C(N)N)OC(C)C2(O)CO)OC(CO)C(O)C1O (stereo not given)	-2	4	-2%	-3%	-10%
Cc1ccc(CSC(N)=Nc2ccccc2)cc1C	4	12	11%	4%	15%
c1ccc2c(c1)sc1cc3ccncc3cc12	7	21	63%	94% (active)	99% (active)
CCC#CCCCOC(=O)c1cc([N+](=O)[O-])cc([N+](=O)[O-])c1	3	21	55%	92% (active)	98% (active)
O=C1C2CC[C@@H]3C(=O)C(Cl)(Cl)[C@@H]3CCC2C1(Cl)Cl (stereo not given in full)	8	15	37%	56%	50%

Reference: PubChem BioAssay (NCI)
